# In PubChem BioAssay:
# Several values for one entry are separate records, joined by “and”; a condition that tells them apart may be missing. Equal entries are not always repeated. Activity calls are given as the source filed them.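 How the source made its calls, unless noted: active means compounds whose cell count with miR-34 switched on is under 0.7 times the count with it off; inactive means the rest.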
# What was measured:
# [1] = hESC survival regulators, cell-based (AID 493140; call rule not given here;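 further: cells exposed to compounds for four days before counting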); conditions: human embryonic stem cell survival screen; stronger effect = higher value
# [2] = stimulators of nuclear beta-catenin in C2C12, primary screen, imaging, WNT3A-conditioned medium, mouse C2C12, NPC library (AID 1117326; in the data active means nuclear beta-catenin stimulation mostly above about 4.2%, no sharp cut-off; inactive means mostly below about 10%); conditions: stronger effect = higher value
# [3] = stimulators of insulin release from INS-1E, primary screen, cell-based, 5 mM glucose, NPC library (AID 1117329;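 active means compound raises insulin release from rat beta cells at 5 mM glucose, no numeric limit stated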); conditions: rat INS-1E insulin secretion, at 10 µM, stronger effect = higher value
# [4] = growth inhibition of GSK3B-pretreated HCT116 cells – cell-based, CellTiter-Glo, 0.2 to 20 µM (AID 1117336;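 active means compounds lowering colon cancer cell viability after pretreatment blocking the GSK3B kinase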); conditions: HCT116 viability after GSK3B inhibitor, at 20 µM, stronger effect = higher value
# [5] = inhibition of endothelial tube formation, primary screen, imaging, VEGF stimulated, CD31 staining, tube area, NPC library (AID 1117340;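 active means compound that reduces growth-factor-driven endothelial tube area in a mixed cell culture, no cutoff stated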); conditions: VEGF-stimulated ADSC/ECFC co-culture, at 10 µM, stronger effect = higher value
# [6] = glucagon-like peptide 1 release enhancers, primary assay, NCI-H716 cell line, NPC library (AID 1117341;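 active means compound raises GLP1 secretion from the human gut endocrine cells, with no numeric limit stated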); conditions: NCI-H716 cells, at 10 µM, stronger effect = higher value
# [7] = HCT116 colon cancer cell growth inhibition, primary screen, CellTiter-Glo luminescence, NPC library (AID 1117342;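 active means compounds that lower survival of HCT116 colon cancer cells in the luminescence readout, no numeric limit stated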); conditions: at 20 µM (top of the series)
# [8] = CellTiter-Glo luminescent readout of SW480 viability loss, NPC library primary (AID 1117343;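 active means compounds that lower viability of the colon cancer cells in the luminescence readout, with no numeric limit stated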); conditions: CellTiter-Glo luminescence; at 20 µM (top of the series) unless noted
# [9] = decreased DLD-1 cellular survival, CellTiter-Glo luminescent readout, NPC compound collection, primary HTS (AID 1117346;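 active means compounds that lower survival of DLD-1 colon cancer cells in the luminescence readout, no cutoff given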); conditions: DLD-1 viability, CellTiter-Glo luminescence; at 20 µM (top of the series)
# [10] = differential killing of epithelial or mesenchymal cells, primary screen, imaging, PC-3E GFP, TEM4-18 mCherry, co-culture (AID 1345086;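 active means compounds killing one labelled cell type while sparing the other, by normalised counts and ratio limits, not self-fluorescent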;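 on all read-outs here: cells exposed to compound for 72 h before imaging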;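 on red/green cell ratio (normalised): normalised mesenchymal count divided by normalised epithelial count so high means epithelial killing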); conditions: imaging cell counts, at 1 µM; for red/green cell ratio (normalised): actives lie on both sides, counts scaled to control wells, 1 = unselective
# [11] = sensitizers of A549 cells to miR-34 induction, primary screen, imaging, A549 dox-inducible miR-34, nuclei and caspase counts (AID 1347080); conditions: A549 miR-34 inducible, Hoechst nuclei count, 48 h
# [12] = survival rescue of mitochondrial mutant cells in low glucose, primary screen, MELAS cybrids, Rieske KO mouse fibroblasts, CellTiter-Glo (AID 1508586;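 active means mean z-score across replicates of 1.96 or higher in either the MELAS or the Rieske mutant cell line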;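 further: z relative to plate mean and SD of compound and empty wells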)
# [13] = biological target: NAD(+) hydrolase SARM1 (Homo sapiens) (UniProt Q6SZW1); experiment: SARM1 TIR NADase inhibitors, cell lysate, NAD-Glo luminescence (AID 1508614;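 active means compound whose remaining NAD level is above about 45 nM, limit read from the data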); conditions: SAM-TIR HEK293T lysate NADase, at 1 µM, stronger effect = higher value
# Sequence of NAD(+) hydrolase SARM1 (Homo sapiens) (Q6SZW1 whole entry, looked up): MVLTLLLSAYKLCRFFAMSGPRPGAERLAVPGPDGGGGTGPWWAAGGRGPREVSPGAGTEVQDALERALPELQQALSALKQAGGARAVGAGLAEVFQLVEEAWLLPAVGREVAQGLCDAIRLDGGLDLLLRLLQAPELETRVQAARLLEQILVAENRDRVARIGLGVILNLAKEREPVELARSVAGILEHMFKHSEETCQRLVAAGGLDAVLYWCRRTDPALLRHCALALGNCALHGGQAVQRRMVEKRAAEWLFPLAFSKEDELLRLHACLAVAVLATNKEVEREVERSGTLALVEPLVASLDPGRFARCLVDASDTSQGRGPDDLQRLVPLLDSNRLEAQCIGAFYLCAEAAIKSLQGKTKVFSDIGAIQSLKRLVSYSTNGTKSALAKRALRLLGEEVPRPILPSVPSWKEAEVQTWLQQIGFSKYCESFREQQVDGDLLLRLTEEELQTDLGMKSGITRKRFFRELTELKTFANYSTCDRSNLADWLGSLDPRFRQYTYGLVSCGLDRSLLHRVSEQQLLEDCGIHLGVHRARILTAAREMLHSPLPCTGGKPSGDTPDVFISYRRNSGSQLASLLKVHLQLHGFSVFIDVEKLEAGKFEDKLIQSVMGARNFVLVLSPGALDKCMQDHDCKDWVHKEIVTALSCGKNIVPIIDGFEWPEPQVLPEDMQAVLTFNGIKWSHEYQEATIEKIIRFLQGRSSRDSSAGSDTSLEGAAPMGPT
# [14] = liver-stage malaria parasite growth inhibition, primary screen, cell-based, HepG2, luciferase luminescence, HepG2 viability (AID 624349; in the data active means parasite load remaining mostly below about 12%, no sharp cut-off; inactive means mostly above about 10%;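 further: 100% = mean of DMSO negative control wells on the same plate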); conditions: P. berghei liver stage in HepG2, luciferase luminescence, concentration not given here; parasite load remaining: stronger effect = lower value; viability: measured here: HepG2 viability without parasites
# [15] = measured here: epithelial PC-3E GFP cell survival
# [16] = measured here: mesenchymal TEM4-18 mCherry cell survival
# [17] = stronger effect = lower value, cell number ratio, induced over uninduced
# [18] = measured here: relative caspase fold change +Dox/-Dox
# [19] = measured here: total cells with miR-34 induction, stronger effect = lower value
# [20] = measured here: total cells without miR-34 induction
# [21] = MELAS cybrid survival, CellTiter-Glo 48 h, stronger effect = higher value
# [22] = Rieske KO mouse fibroblast survival, CellTiter-Glo 72 h
structure (smiles),measurement,setting,value
CN(C(=O)CN(CCO)CC(=O)N(C)C(C)(C)Cc1ccccc1)C(C)(C)Cc1ccccc1,survival,[1],8.83 (inactive)
same,nuclear beta-catenin stimulation,[2]; at 10 µM,9.4% (inactive)
same,nuclear beta-catenin stimulation,"[2]; stimulation, at 2 µM",3.2%
same,insulin secretion stimulation,[3],1.4% (inactive)
same,viability decrease,[4],-33.9% (inactive)
same,tube area decrease,[5],2.2% (inactive)
same,GLP1 secretion stimulation,[6],107% (active)
same,inhibition of viability,[7],59.3% (active)
same,viability decrease (inhibition),[8],124% (active)
same,viability decrease (inhibition),[9],104% (active)
same,red/green cell ratio (normalised),[10],1.14 (inactive)
same,normalised cell number,[10]; [15],1.13
same,normalised cell number,[10]; [16],1.29
same,fold change,[11]; [17],0.876 (inactive) and 0.908 (inactive)
same,fold change,[11]; [18],1.3 and 4.08
same,cell count,[11]; [19],7940 and 11300
same,cell count,[11]; [20],9070 and 12400
same,z-score,[12]; [21],0.165 (inactive)
same,z-score,[12]; [22],-0.15
same,remaining NAD,[13],10 nM (inactive)
CC(=O)Nc1ncc([N+](=O)[O-])s1,nuclear beta-catenin stimulation,[2]; at 10 µM,-0.3% (inactive)
same,nuclear beta-catenin stimulation,"[2]; stimulation, at 2 µM",0.5%
same,insulin secretion stimulation,[3],-2.2% (inactive)
same,viability decrease,[4],4.2% (inactive)
same,tube area decrease,[5],5.9% (inactive)
same,GLP1 secretion stimulation,[6],-1.7% (inactive)
same,inhibition of viability,[7],12% (inactive)
same,viability decrease (inhibition),[8],9.6% (inactive)
same,viability decrease (inhibition),[9],13.5% (inactive)
same,red/green cell ratio (normalised),[10],1.12 (inactive)
same,normalised cell number,[10]; [15],0.93
same,normalised cell number,[10]; [16],1.04
same,fold change,[11]; [17],0.863 (inactive) and 0.891 (inactive)
same,fold change,[11]; [18],1.13 and 1.04
same,cell count,[11]; [19],8350 and 8950
same,cell count,[11]; [20],9670 and 10000
same,z-score,[12]; [21],-0.179 (inactive)
same,z-score,[12]; [22],-0.168
same,remaining NAD,[13],10 nM (inactive)
CC(=O)CC(c1ccc([N+](=O)[O-])cc1)c1c(O)c2ccccc2oc1=O (stereo unspecified),survival,[1],21.3 (inactive)
same,parasite load remaining,[14],45.5% (inactive) and 55% (inactive)
same,viability,[14],108% and 91.9%
same,nuclear beta-catenin stimulation,[2]; at 10 µM,-1.1% (inactive)
same,nuclear beta-catenin stimulation,"[2]; stimulation, at 2 µM",-1.3%
same,insulin secretion stimulation,[3],0.6% (inactive)
same,viability decrease,[4],-2.5% (inactive)
same,tube area decrease,[5],-40.9% (inactive)
same,GLP1 secretion stimulation,[6],-5.1% (inactive)
same,inhibition of viability,[7],4.3% (inactive)
same,viability decrease (inhibition),[8],21.6% (inactive)
same,viability decrease (inhibition),[9],4.6% (inactive)
same,red/green cell ratio (normalised),[10],0.82 (inactive)
same,normalised cell number,[10]; [15],1.28
same,normalised cell number,[10]; [16],1.05
same,fold change,[11]; [17],0.921 (inactive)
same,fold change,[11]; [18],1.68
same,cell count,[11]; [19],7660
same,cell count,[11]; [20],8320
same,z-score,[12]; [21],0.273 (inactive)
same,z-score,[12]; [22],0.192
same,remaining NAD,[13],10 nM (inactive)
CCCCCCC[N+](CC)(CC)CCCCc1ccc(Cl)cc1,survival,[1],0.5 (inactive)
same,parasite load remaining,[14],34.3% (inactive) and 96.8% (inactive)
same,viability,[14],48.5% and 90.6%
same,nuclear beta-catenin stimulation,[2]; at 10 µM,1.5% (inactive)
same,nuclear beta-catenin stimulation,"[2]; stimulation, at 2 µM",0.5%
same,insulin secretion stimulation,[3],1% (inactive)
same,viability decrease,[4],95.1% (active)
same,tube area decrease,[5],83.4% (active)
same,GLP1 secretion stimulation,[6],7.2% (inactive)
same,inhibition of viability,[7],79.1% (active)
same,viability decrease (inhibition),[8],60.9% (active)
same,viability decrease (inhibition),[9],75.4% (active)
same,red/green cell ratio (normalised),[10],0.92 (inactive)
same,normalised cell number,[10]; [15],0.97
same,normalised cell number,[10]; [16],0.89
same,fold change,[11]; [17],0.718 (inactive)
same,fold change,[11]; [18],1.54
same,cell count,[11]; [19],6720
same,cell count,[11]; [20],9350
same,z-score,[12]; [21],-3 (inactive)
same,z-score,[12]; [22],-0.71
CNC(=O)c1c(I)c(NC(C)=O)c(I)c(C(=O)O)c1I,nuclear beta-catenin stimulation,[2]; at 10 µM,0.7% (inactive)
same,nuclear beta-catenin stimulation,"[2]; stimulation, at 2 µM",0.8%
same,insulin secretion stimulation,[3],0.9% (inactive)
same,viability decrease,[4],-4.1% (inactive)
same,tube area decrease,[5],4.3% (inactive)
same,GLP1 secretion stimulation,[6],0.4% (inactive)
same,inhibition of viability,[7],13.4% (inactive)
same,viability decrease (inhibition),[8],0.4% (inactive)
same,viability decrease (inhibition),[9],-2.95% (inactive)
same,red/green cell ratio (normalised),[10],0.78 (inactive)
same,normalised cell number,[10]; [15],1.25
same,normalised cell number,[10]; [16],0.97
same,fold change,[11]; [17],0.982 (inactive)
same,fold change,[11]; [18],0.852
same,cell count,[11]; [19],9390
same,cell count,[11]; [20],9560
same,remaining NAD,[13],10 nM (inactive)
CCCCNc1ccc(C(=O)OCCOCCOCCOCCOCCOCCOCCOCCOCCOC)cc1,survival,[1],33.2 (inactive)
same,parasite load remaining,[14],14% (inactive) and 88.5% (inactive)
same,viability,[14],47.7% and 90.2%
same,nuclear beta-catenin stimulation,[2]; at 10 µM,-0.8% (inactive)
same,nuclear beta-catenin stimulation,"[2]; stimulation, at 2 µM",0.5%
same,insulin secretion stimulation,[3],-2.3% (inactive)
same,viability decrease,[4],9.3% (inactive)
same,tube area decrease,[5],4.2% (inactive)
same,GLP1 secretion stimulation,[6],-2.3% (inactive)
same,inhibition of viability,[7],31.5% (inactive)
same,viability decrease (inhibition),[8],13% (active)
same,viability decrease (inhibition),[9],-17.6% (inactive)
same,red/green cell ratio (normalised),[10],1.21 (inactive)
same,normalised cell number,[10]; [15],0.86
same,normalised cell number,[10]; [16],1.04
same,fold change,[11]; [17],0.937 (inactive)
same,fold change,[11]; [18],1.37
same,cell count,[11]; [19],8120
same,cell count,[11]; [20],8660
same,z-score,[12]; [21],-0.167 (inactive)
same,z-score,[12]; [22],0.149
same,remaining NAD,[13],10 nM (inactive)
[O-][n+]1cccc(CO)c1,nuclear beta-catenin stimulation,[2]; at 10 µM,-0.4% (inactive)
same,nuclear beta-catenin stimulation,"[2]; stimulation, at 2 µM",0.6%
same,insulin secretion stimulation,[3],2.1% (inactive)
same,viability decrease,[4],-35% (inactive)
same,tube area decrease,[5],18.7% (inactive)
same,GLP1 secretion stimulation,[6],-4.1% (inactive)
same,inhibition of viability,[7],1.43% (inactive)
same,viability decrease (inhibition),[8],-11.9% (inactive)
same,viability decrease (inhibition),[9],-6% (inactive)
same,red/green cell ratio (normalised),[10],0.9 (inactive)
same,normalised cell number,[10]; [15],1.13
same,normalised cell number,[10]; [16],1.02
same,fold change,[11]; [17],0.861 (inactive)
same,fold change,[11]; [18],0.917
same,cell count,[11]; [19],7710
same,cell count,[11]; [20],8950
same,remaining NAD,[13],10 nM (inactive)
CN(C/C=C/c1ccccc1)Cc1cccc2ccccc12,survival,[1],21.7 (inactive)
same,parasite load remaining,[14],71.6% (inactive)
same,viability,[14],71.3%
same,nuclear beta-catenin stimulation,[2]; at 10 µM,2.1% (inactive)
same,nuclear beta-catenin stimulation,"[2]; stimulation, at 2 µM",1.8%
same,insulin secretion stimulation,[3],14.3% (inactive)
same,viability decrease,[4],86.7% (active)
same,tube area decrease,[5],-3.5% (inactive)
same,GLP1 secretion stimulation,[6],0.7% (inactive)
same,inhibition of viability,[7],85.3% (active)
same,viability decrease (inhibition),[8],95.4% (active)
same,viability decrease (inhibition),[9],74.5% (active)
same,red/green cell ratio (normalised),[10],1.01 (inactive)
same,normalised cell number,[10]; [15],1.19
same,normalised cell number,[10]; [16],1.2
same,fold change,[11]; [17],0.954 (inactive)
same,fold change,[11]; [18],0.94
same,cell count,[11]; [19],8810
same,cell count,[11]; [20],9230
same,z-score,[12]; [21],-0.0397 (inactive)
same,z-score,[12]; [22],-0.28
same,remaining NAD,[13],10 nM (inactive)
CC(=O)N[C@@H](CC(C)C)C(=O)O,survival,[1],3.17 (inactive)
same,parasite load remaining,[14],73.5% (inactive) and 218% (inactive)
same,viability,[14],98.8% and 70.6%
same,nuclear beta-catenin stimulation,[2]; at 10 µM,0% (inactive)
same,nuclear beta-catenin stimulation,"[2]; stimulation, at 2 µM",1.3%
same,insulin secretion stimulation,[3],-1% (inactive)
same,viability decrease,[4],-27.2% (inactive)
same,tube area decrease,[5],-4.7% (inactive)
same,GLP1 secretion stimulation,[6],-1.9% (inactive)
same,inhibition of viability,[7],-7.5% (inactive)
same,viability decrease (inhibition),[8],28% (inactive)
same,viability decrease (inhibition),[9],-12.9% (inactive)
same,red/green cell ratio (normalised),[10],0.81 (inactive)
same,normalised cell number,[10]; [15],1.12
same,normalised cell number,[10]; [16],0.91
same,fold change,[11]; [17],0.893 (inactive)
same,fold change,[11]; [18],1.09
same,cell count,[11]; [19],9170
same,cell count,[11]; [20],10300
same,z-score,[12]; [21],0.637 (inactive)
same,z-score,[12]; [22],-0.175
